Bioassay records from PubChem.
Sampled rows, rich in hits. Any-hit rate of the full collection: about 12%.
AMA1 RON2 block – qHTS for Inhibitors of AMA1-RON; Towards Development of Antimalarial Drug Lead: Primary Screen | AID 720542, 2013 | Potency, µM (doses to about 58.2 µM), actives largely listed as inhibitors | AlphaScreen AMA1-biotinylated RON2 peptide binding | actives 0.2% (n = 360,000); also: nearly all actives have a fitted effect of over 45% in size
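AMA1 (3D7) with his tag at 25 nM final met compounds first, then biotinylated RON2 peptide at 25 nM; detection used donor plus acceptor beads, 10 µg/mL apiece, read by AlphaScreen after 30 min at room temperature.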
SARS PLP yeast – qHTS of Yeast-based Assay for SARS-CoV PLP | S. cerevisiae expressing SARS-CoV PLpro, growth rescue | Potency, µM (series often up to 32.9 µM), most hits filed as activators | actives 0.19% (n = 330,000) | AID 485353, 2010; calls by dose curve; also: nearly all actives have a fitted effect of over 55% in size
NS1 inh – qHTS Assay for Inhibitors of Influenza NS1 Protein Function | Potency, µM (top dose mostly 46.1 µM) | AID 2326, 2010 | actives 0.4% (n = 270,000); calls by dose curve; also: actives are rising curves; nearly all actives have a fitted effect of over 50% in size
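A cell-based growth assay was used: compounds that relieve NS1-induced slow growth of budding yeast raise OD600. Assay medium was yeast nitrogen base with ammonium sulphate and -URA supplement, pH 6.0, with 2% galactose.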
Pf growth 96h – Primary qHTS for delayed death inhibitors of the malarial parasite plastid, 96 hour incubation; P. falciparum luciferase reporter growth, 96 h; Potency, µM (doses to about 28.7 µM), hits mostly inhibitors; actives 6.9% (n = 320,000)
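P. falciparum expressing integrated firefly luciferase, in erythrocytes at 2% hematocrit, 0.05% parasitemia, incubated with compounds 96 h at 37 C, 5% CO2. Growth inhibition read as loss of luminescence; two-generation exposure targets delayed-death apicoplast inhibitors.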
HCV inh – qHTS Assay for Inhibitors of Hepatitis C Virus (HCV); Potency, µM (highest dose often 41.8 µM), most hits filed as inhibitors; Huh7.5.1 HCVcc-Cre infection, luciferase reporter, 44 h; actives 3.4% (n = 340,000)
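Seed cells (1,000/well) for 4 h; treat with compound and infect with HCVcc-Cre, moi about 0.5. Incubate 44 h, then detect luciferase activity.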
Pf growth 48h – Primary qHTS for delayed death inhibitors of the malarial parasite plastid, 48 hour incubation; P. falciparum luciferase growth in erythrocytes, 48 h; Potency, µM (doses to about 28.7 µM), actives largely listed as inhibitors; actives 5.9% (n = 310,000)
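Luciferase-expressing P. falciparum in infected erythrocytes (2% hematocrit, 0.1% parasitemia final) in RPMI 1640/0.5% Albumax were exposed to compound for 48 hours at 37 C, 5% CO2; growth read as luminescence.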
Of the large screens only hits and unclear results are named; the others gave an inactive call. Unless noted, calls follow the shape of the dose curve; as a rule, active = well fitted curve in the direction sought with a large enough effect; inconclusive = small, poorly fitted or top-dose-only effect, or another doubt; inactive = no such curve, though single readings can be large; an effect the other way counts as inactive or inconclusive.

CCCC(=O)c1cc(-c2nc3ccccc3n2C)n(C)c1	HCV inh 22µM (no result: Pf growth 96h)
COc1ccc(-c2nnc3ccc(SC(C(C)=O)C(C)=O)nn23)cc1OC	Pf growth 96h inconclusive, Pf growth 48h 9.28µM
CC(=O)c1c(C)[nH]c(C(=O)OCc2ccc(Br)cc2)c1C	HCV inh 4.47µM
CCc1nc2ccc(C(=O)Nc3cccc(OC)c3)cn2c1N(CC)CCN(C)C	none (no result: SARS PLP yeast, NS1 inh, Pf growth 96h, HCV inh, Pf growth 48h)
Cc1ccccc1C(=O)NCc1ccncc1	none
Oc1ccc2ccccc2c1C1Nc2cccc3cccc(c23)N1	AMA1 RON2 block inconclusive, Pf growth 48h inconclusive (no result: Pf growth 96h)
O=C1NC2=C(C(=O)CCC2)C(c2ccccc2Cl)N1 (stereo unspecified)	Pf growth 96h 2.94µM
CN(CC(=O)Nc1ccc(S(=O)(=O)N2CCCC2)cc1)Cc1cccc(Cl)c1Cl	Pf growth 96h 9.3µM
COc1ccc(NC(=O)NC23CC4(C)CC(C)(CC(C)(C4)C2)C3)cc1OC	Pf growth 96h inconclusive, HCV inh inconclusive, Pf growth 48h 2.62µM
Cc1cccc(N(C)S(=O)(=O)c2ccc3c(c2)C(C)(C)C(=O)N3C)c1	Pf growth 48h inconclusive
CCCCCCn1c(=O)n2n(c1=O)[C@@H]1CN(S(=O)(=O)c3ccc(C)cc3)C[C@]1(O)[C@@H](OC(=O)Nc1c(C)noc1C)C2	none (no result: SARS PLP yeast, NS1 inh, Pf growth 96h, HCV inh, Pf growth 48h)
CSCCC(NC(=O)c1ccco1)C(=O)N1CC=C(c2ccccc2)CC1 (stereo unspecified)	none (no result: HCV inh)
COc1ccc(C=NNC(=S)NC23CC4CC(CC(C4)C2)C3)cc1OC	none (no result: SARS PLP yeast, NS1 inh, Pf growth 96h, Pf growth 48h)
C=CC[C@H](CC(=O)NCCO)C(=O)N[C@@H](COC(=O)[C@H](CC=C)CC(=O)OC(C)(C)C)Cc1ccccc1	HCV inh inconclusive (no result: NS1 inh, Pf growth 96h, Pf growth 48h)
Cc1ccc(C2C(C=Nc3c(C)n(C)n(-c4ccccc4)c3=O)=C(c3ccccc3)Oc3ccccc32)cc1 (stereo unspecified)	Pf growth 96h 4.1µM, Pf growth 48h 8.3µM
Oc1ccccc1-[n+]1c(-c2ccccc2)cc(-c2ccccc2)cc1-c1ccccc1	Pf growth 96h 1.5µM, Pf growth 48h 1.5µM (no result: NS1 inh, HCV inh)
CCc1ccc2oc(C(=O)NCc3ccncc3)c(C)c2c1	Pf growth 96h inconclusive, HCV inh 11.2µM
CCCN(CCC)CCNc1c(NC2CCN(C(=O)OCC)CC2)c(=O)c1=O	Pf growth 96h inconclusive (no result: Pf growth 48h)
C=CCc1cc(Cl)ccc1OCCCNCCO	HCV inh inconclusive, Pf growth 48h 9.3µM
CC(=O)c1c(C)[nH]c(C(=O)NCc2ccc(Cl)cc2)c1C	none (no result: SARS PLP yeast, NS1 inh, Pf growth 96h, HCV inh, Pf growth 48h)
Cc1cc(C)nc(NC(=O)c2ccc(COc3ccccc3Cl)cc2)c1	Pf growth 96h 9.3µM, HCV inh inconclusive (no result: NS1 inh)
CC(=O)c1c(C)[nH]c(C(=O)OCc2cccc(C)c2)c1C	HCV inh 15.8µM
O=C(O)Cc1ccc(N2N=C(c3ccccc3)CC2=O)cc1	none (no result: SARS PLP yeast, NS1 inh, Pf growth 96h, HCV inh, Pf growth 48h)
Cc1cc(-c2ccccc2)nc(SCC(=O)N2CCCC2)n1	HCV inh 25.1µM
Cc1ccnc(NS(=O)(=O)c2ccc(NC(=O)CCc3ccccc3)cc2)n1	none
COc1ncnc2c1ncn2CCCNCCCN1CCCC1=O	none (no result: SARS PLP yeast, NS1 inh, Pf growth 96h, HCV inh, Pf growth 48h)
CCCCC(=O)N/N=C/c1ccc(Sc2cccc3cccnc23)o1	Pf growth 96h 4.1µM, HCV inh inconclusive
O=C(O)c1cccc(N/N=C/c2sc(N3CCOCC3)nc2-c2ccccc2)c1	NS1 inh inconclusive, Pf growth 96h 5.2µM, Pf growth 48h inconclusive
C#CCOCCOCCOCCNc1nc(N2CCN(C(=O)Cn3cc(CCCN=C(N)N)nn3)CC2)nc(N2CCN(C(=O)[C@H]([C@@H](C)CC)n3cc(CCCN=C(N)N)nn3)CC2)n1	Pf growth 96h 0.037µM, Pf growth 48h 1.2µM (no result: AMA1 RON2 block)
